“And” between values parts separate entries of the source, which are not always exact repeats. Identical values can stand only once. This is part of a sample that, as a whole, favours compounds with a hit. Of some 83,000 tested, about 20% had one in any assay.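 Activity criterion: percent growth below 10, measured after cells in 96-well plates were exposed to a single compound concentration for 48 hours.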 The source made the active and inactive calls.

In this assay the test system is HL-60(TB) leukemia. Nature of the assay: NCI-60 one-dose screen, 48 h (100 = growth as untreated, 0 = no growth, -100 = all killed). The following applies: 10 µM unless noted.
For `COc1ccc(/C=N/C2=C(C#N)C(c3cccc(Cl)c3)c3c(ccc4ccccc34)O2)cc1` (stereo not given), the growth was -18.6% (active).

On to `O=C(Nc1ccncc1)C(=O)c1cn(S(=O)(=O)c2ccc(Br)cc2)c2ccccc12`, for which the growth is 15.3% (inactive).

In the case of `COc1ccc(C(=O)N2NC(=O)/C(=C/c3ccccc3F)N=C2c2ccccc2)cc1`, the growth is 93.9% (inactive).

As for `C=C1C(=O)O[C@H]2[C@H]1CC/C(COC(=O)CCC(=O)OC/C1=C/CC[C@@]3(C)O[C@H]3[C@H]3OC(=O)C(=C)[C@@H]3CC1)=C\CC[C@@]1(C)O[C@@H]21`, the growth was -41.9% (active).

Consider `CCOC(=O)c1ccc2[nH]c(O)c(C(=Nc3ccc(N(C)C(=O)CN4CCN(C)CC4)cc3)c3ccccc3)c2c1`, for which the growth was -52.6% (active).

In the case of `CCOC(=O)C(=Cc1cccc(Br)c1)C(=O)OCC`, the growth was -6.91% (active).

`CC(C)(C#N)c1cc(F)cc(C(=O)Nc2cc(Nc3ncccc3-c3ncnc4nc[nH]c34)ccc2F)c1`: the growth is 13.9% (inactive).

Regarding `COc1ccc2c(c1)OC1=C(C(=O)OC1)C2c1cc(OC)c2c(c1)OCCO2` (stereo not given), the growth was -29.2% (active).

`COc1ccc(-c2cnnn2-c2nonc2-n2cccc2)cc1`: the growth was -37.9% (active).

Turning to `CC(=O)NC1C(O[C@H]2C[C@H]3[C@@H]4CC=C5C[C@@H](O)CC[C@]5(C)[C@H]4CC[C@]3(C)[C@H]2[C@H](C)C(=O)CCC(C)C)OCC(O)C1O` (stereo not given in full), the growth was 10.1% (inactive).

Turning to `COc1ccc(-c2csc(NC(=O)CN3CCN(c4cc5c(cc4F)c(=O)c(C(=O)O)cn5C4CC4)CC3)n2)cc1`, the growth was -25% (active).

With `COc1ccc(-c2nnc(-c3ccc4c(c3)nc(-c3ccncc3)n4C3CCCCC3)o2)cc1`, the growth is 46.1% (inactive).

Take `O=C(CCl)N1CCCc2ccccc21`: the growth is 93.3% (inactive).

`Nc1nc2c(nnn2Cc2ccc(Cl)c(Cl)c2)c(=O)[nH]1`: the growth was 95% (inactive).

In the case of `IC(I)I`, the growth was 98.3% (inactive).

`CC(C)=CCC[C@](C)(O)[C@H]1CC[C@]2(C)[C@@H]1CC[C@@H]1[C@@]3(C)Cc4nccnc4C(C)(C)[C@@H]3CC[C@]12C`: the growth was 67.8% (inactive).

Regarding `C#CC(=O)Nc1cccc2c1cc(C)n2-c1nc2c(c(NCc3ccccc3)n1)CCCC2`, the growth is -40.1% (active).

`CC/C=C\C[C@H](O)C/C=C1/C(=O)C=C[C@@H]1C/C=C\CCCC(=O)N(C)C`: the growth is 0.857% (active).

Regarding `N#CCCn1cnc2c(N)ncnc21`, the growth is 98.6% (inactive).

As to `Cc1cn(-c2cc(NC(=O)c3cncc(C#Cc4cnc(N)c5ncccc45)c3)cc(C(F)(F)F)c2)cn1`, the growth was 18.7% (inactive).

Regarding `Oc1ccc(Cl)cc1/C=N\NC(=S)N/N=C/c1cc(Cl)ccc1O`, the growth is 12.2% (inactive).

As to `CCCCCN1C=C/C(=C\C(=O)N(C)c2ccc(Br)cc2)c2ccccc21`, the growth was 98.2% (inactive).

With `CCn1c(Cc2ccccc2Nc2c(Cl)cccc2Cl)nnc1SCC(=O)Nc1ccccc1C(F)(F)F`, the growth was 86.9% (inactive).

As to `Cc1ccc(OC(=O)c2ccc(Cl)cc2)cc1`, the growth is 124% (inactive).

For the compound `Nn1c(Nc2ccc(S(=O)(=O)Nc3ncccn3)cc2)nnc(/C=C/c2c(O)ccc3ccccc23)c1=O`, the growth was 86.1% (inactive).

With `O=C(C[C@]1(O)C(=O)Nc2ccccc21)c1cccc(C(F)(F)F)c1`, the growth is 102% (inactive).

Take `Cc1cc(Nc2ccc(Cl)c(Cl)c2)nc(N)n1`: the growth was 62.7% (inactive).

Take `CCN(CC)C(=O)O/N=C(/C)c1ccccc1`: the growth is 95.5% (inactive).

In the case of `FC(F)(F)c1ccc(-c2cnc(-c3nn[nH]n3)nc2NC2CCCCCC2)cc1`, the growth is 31.1% [50 µM] (inactive).

Take `Nc1cccc(NC(=O)C(=O)Nc2cccc(N)c2)c1`: the growth is 97.5% (inactive).

As to `COc1cnc2c(c1)C(=O)c1c-2n(CCCN2CCCC2)c(=O)c2cc([N+](=O)[O-])ccc12`, the growth was -24.9% (active).

As to `CNc1ccc(O)cc1`, the growth is 103% (inactive) and 93% (inactive).

For `Cc1nc(NC(=O)N2CCC[C@H]2C(N)=O)sc1-c1ccnc(C(C)(C)C(F)(F)F)c1`, the growth is 24% (inactive).

Regarding `CC1(c2ccccc2)NC(=O)N(CC(=O)Nc2cccc(I)c2)C1=O` (stereo not given), the growth is 84.2% (inactive).

Consider `Cn1c(=O)c2c(nc(NC3=NS(=O)(=O)c4ccccc43)n2CC(=O)N2CCc3ccccc32)n(C)c1=O`, for which the growth is 111% (inactive).

For `COc1cccc(Nc2nc(NCCO)c3ccccc3n2)c1`, the growth is 61.4% (inactive).

Regarding `COC(=O)c1ccc2[nH]c(O)c(C(=Nc3ccc(N(C)C(=O)CN4CCN(C)CC4)cc3)c3ccc4c(c3)OCO4)c2c1`, the growth is -34.9% (active).

As to `O=C(Nc1ccc(Cl)cc1)c1cc2ccccc2cc1OP(=O)(O)O`, the growth is 37.3% (inactive).

As to `N#CCCN(NC(=O)OCc1ccccc1)C(=O)OCc1ccccc1`, the growth was 115% (inactive).

`O=C1/C(=C/c2ccc(O)cc2)Cc2ccc(Cl)cc21`: the growth was 60.1% (inactive).

Values taken from PubChem BioAssay (NCI).
